Source: PubChem BioAssay (NCI)
This is part of a sample that, as a whole, favours compounds with a hit. Of some 83,000 tested, about 20% had one in any assay.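 The endpoint reported here, percent growth, reads 100 for growth as untreated, 0 for no net growth and -100 for all cells dead.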 Unmarked numbers belong to inactive results. The source made the active and inactive calls. The calls were made as follows: active = growth percent below 10; inactive = the rest.

Tested on: HL-60(TB) leukemia
Assay: NCI-60 one-dose screen, 48 h (100 = growth as untreated, 0 = no growth, -100 = all killed)
Details: 10 µM unless noted

| SMILES | growth |
| --- | --- |
| CCN(CC)CCCN1C(=O)c2c(c(C)c3c(oc4ccc(O)cc43)c2C)C1=O | -5.12% (active) |
| Cc1nn(-c2ccccc2)c(N)c1N=C1NC(=O)/C(=C/c2ccc(Cl)cc2)S1 | 74.3% |
| COc1cccc(CC(C)=C(c2ccc(OCCCN(C)C)cc2)c2ccc(OCCCN(C)C)cc2)c1 | -68% (active) |
| C[C@@H]1N=C(c2ccc3ccccc3c2)Nc2nc3ccccn3c2C1=O | -6.75% (active) |
| CC(C)c1cc(C(C)C)c(S(=O)(=O)Oc2ccc(NC(=O)c3ccc(Cl)cc3)cc2)c(C(C)C)c1 | 16.9% |
| CC1(C)OCC2OC3(C(=O)O)OC(C)(C)OC3C2O1 (centres undefined) | 98.2% |
| CCO/C=C1\SC(=S)N(c2cccc(O)c2)C1=O | 100% |
| O=C(/C=C/c1ccccc1Cl)c1ccc(O)cc1 | 60.2% |
| CN(C)N=Nc1nn(C(=O)Nc2ccc(Cc3ccccc3)cc2)c2ccccc12 | 21.4% |
| Fc1ccc(Cn2cc(CSc3nc4ccccc4o3)nn2)cc1 | 104% |
| Oc1cc(Nc2ccnc3cc(Cl)ccc23)c2ncccc2c1 | 93.1% |
| COc1cc2c(cc1-c1c(C)noc1C)ncc1nc(CN3CCOCC3)n([C@H](C)COC(F)F)c12 | 21.7% |
| CN1CCN(c2ccc3nc(-c4ccc5nc(-c6ccc(O)cc6)[nH]c5c4)[nH]c3c2)CC1 | 40.9% |
| Cn1nc(-c2ccccc2)c2c(-c3ccccc3)onc2c1=O | 1.23% (active) |
| CN[C@@H](CCCNC(N)=NC/C=C(/C)CCC=C(C)C)C(=O)N(C)[C@@H](CCCNC(N)=NCC=C(C)C)C(=O)N[C@H](C)[C@H](OS(=O)(=O)O)c1ccc(OS(=O)(=O)O)c(COS(=O)(=O)O)c1 | 83.5% |
| O=S(=O)(O)c1ccc2cc(O)ccc2c1 | 100% |
| Cc1ccc(S(=O)(=O)N(c2ccc(Cl)cc2)c2ccc(Br)cc2C(=O)O)cc1 | 110% |
| C#Cc1ccc(-n2c(/C=C/c3cc(OC)c(OC)c(OC)c3)nc3ncccc3c2=O)cc1 | 26.5% |
| CCCCCSB(SCCCCC)c1ccccc1 | 104% |
| Oc1[nH]c2ccccc2c1/C=c1/ccc2c(c1)N=C(c1cc(F)cc(F)c1)N=2 | 54.2% |

| SMILES | growth |
| --- | --- |
| Cc1c(C(=O)/C=C/Nc2c(Cl)cc(S(N)(=O)=O)cc2Cl)sc2nc3ccccc3n12 | 101% |
| O=S(=O)(NCCNc1cc(-c2cn(-c3ccccc3)nc2-c2ccccc2)ccn1)c1ccc(F)cc1 | 69.9% |
| COc1ccc(-c2nc(-c3nc4ccc(C)cc4[nH]3)c3ccccn23)cc1 | 30.5% |
| O=C(O)c1cccc([N+](=O)[O-])c1O | 78.2% |
| Cc1ccc(S(=O)(=O)N2CCC(C(=O)Nc3ccc(F)cc3F)CC2)cc1 | 88.2% |
| CCOC(=O)C1=NN(c2ccccc2)C2=NC(=O)/C(=C\c3cn(-c4ccccc4)nc3-c3cc4ccccc4o3)C(=O)N12 | 76.4% |
| CCn1cc(CNc2ccc(C(=O)Nc3cc4cc(OC)c(OC)cc4c(C)n3)cc2)cn1 | 32.8% |
| O=C(CC1(O)C(=O)Nc2ccc(Br)cc21)c1ccc(Cl)cc1 (centres undefined) | 80.1% |
| O=[N+]([O-])c1cc(S(=O)(=O)OCC2CO2)ccc1Cl (centres undefined) | 80.2% |
| CCOC(=O)n1cc(-c2nonc2-c2cn(C)c3ccccc23)c2ccccc21 | 1.6% (active) |
| COc1ccc(-c2cs/c(=N\N=C\c3ccc(O)cc3O)n2/N=C/c2ccc(O)cc2O)cc1 | -32.6% (active) |
| CCNc1ccc2ccccc2c1N=Nc1ccc(N=Nc2ccccc2)cc1 | 108% |
| CN(C)c1ccc(NC(=O)c2ccc(/C=C/C(=O)c3ncc[nH]3)cc2)cc1 | 17.5% |
| Nc1c(C(=O)Nc2ccccn2)sc2nc3c(cc12)C(O)CCC3 (centres undefined) | 9.6% (active) |
| COc1ccc(C(=O)C/C(=C\c2ccc(Cl)cc2)C(=O)NCc2ccccc2)cc1 | 73.8% |
| CCOC(=O)c1cnc2ccc(OC)cc2c1Nc1cccc(S(=O)(=O)NC)c1 | 109% |
| CC/C(=C\c1ccc(N(C)C)cc1)c1nc2ccccc2c(=O)[nH]1 | 179% |
| CC(=O)ON=C1C=CC(=C(C#N)c2ccccc2)C=C1 | -10.5% (active) |
| COc1ccc(-c2nc3sc(C4CC4)nn3c2/C=C2/C(=O)Nc3ccc(OC)cc32)cc1 | 97% |
